Source: PubChem BioAssay (several laboratories)
Compounds with a hit are over-represented: about 3.2% of the library has one in this group of screens.
MEKK2mut PB1 HTS: signal of MEK5 binding to mutant human MEKK2 PB1 domain | bead flow cytometry, Alexa488-MEK5 binding to MEKK2 mutant | percent response, % at 10 µM | 0.35% of 290,000 active; in the data active = percent response above about 24%, passing the limit was not always enough
NRP1-CendR mod: modulators of CendR peptide binding to human neuropilin-1 | FAM-RPARPAR peptide binding to NRP-1, fluorescence polarization | inhibition, % at 25 µM | 0.85% of 360,000 active | AID 602438;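 active = inhibition or corrected inhibition above about 18%, plus a signal ratio from 0.5 to 1.5, limit read from the data, passing the limit was not always enough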
MEKK3 PB1 HTS: MEKK3-MEK5 PB1 interaction, increase or decrease; bead-based flow cytometry, Alexa488-MEK5 binding to MEKK3; actives lie on both sides; 0 = blocked by unlabeled MEK5, 100 = vehicle; Q99759; AID 1529; binding response (% of control), % at 10 µM; 1.4% of 290,000 active;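 active = binding response more than 3 SD above or below the average of its plate-row segment, actives on both sides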;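 note: Alexa488 bead fluorescence after subtracting the streptavidin-only scavenger bead signal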
Target sequence (Q99759 whole entry, looked up): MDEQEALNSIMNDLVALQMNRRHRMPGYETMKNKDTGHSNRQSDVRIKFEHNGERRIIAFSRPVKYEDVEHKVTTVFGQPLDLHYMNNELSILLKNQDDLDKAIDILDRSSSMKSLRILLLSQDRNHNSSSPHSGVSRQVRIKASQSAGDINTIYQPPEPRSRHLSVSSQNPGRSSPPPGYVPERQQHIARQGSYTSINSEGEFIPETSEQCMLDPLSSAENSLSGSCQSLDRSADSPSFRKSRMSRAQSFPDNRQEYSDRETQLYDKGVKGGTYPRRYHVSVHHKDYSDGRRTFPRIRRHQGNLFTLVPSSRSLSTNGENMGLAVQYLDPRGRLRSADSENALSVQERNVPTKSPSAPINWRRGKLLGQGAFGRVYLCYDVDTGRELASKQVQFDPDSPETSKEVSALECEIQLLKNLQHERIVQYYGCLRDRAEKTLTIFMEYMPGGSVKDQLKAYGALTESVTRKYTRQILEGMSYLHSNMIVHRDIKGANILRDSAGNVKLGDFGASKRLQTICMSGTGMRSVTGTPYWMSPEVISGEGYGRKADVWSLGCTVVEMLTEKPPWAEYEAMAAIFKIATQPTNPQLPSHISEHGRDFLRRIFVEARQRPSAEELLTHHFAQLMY
SKN-1 inh: C. elegans SKN-1 inhibition; inhibition, % at 21.8 µM; 0.49% of 360,000 active; C. elegans VP596 Pgst-4::GFP/RFP ratio, acrylamide-induced, 24 h;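 active = interference check ratio from 0.5 to 1.5 plus GFP to RFP signal ratio inhibition reaching or exceeding a fixed threshold, cut at about 30% in these data, passing the limit was not always enough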
MEKK2wt PB1 HTS: raises or lowers MEK5 binding to wildtype human MEKK2 PB1 domain; 1.1% of 290,000 active; Q9Y2U5; bead flow cytometry, Alexa488-MEK5 binding to MEKK2 WT; actives lie on both sides; AID 1531; binding response (% of control), % at 10 µM; in the data active = binding response below about 67% or above about 130%
Numbers stand for hits; n = inactive; x = not tested or not shown.

SMILES | MEKK2mut PB1 HTS | NRP1-CendR mod | MEKK3 PB1 HTS | SKN-1 inh | MEKK2wt PB1 HTS
N/C(=N\OC(=O)c1cccs1)C1(c2ccc(Cl)cc2Cl)CC1 | n | 36.7 | n | n | n
Cn1c(=O)n(C)c2cc(N3CCOCC3)c(NC(=O)c3ccc(F)cc3)cc21 | n | n | n | n | n
CCOC(=O)C1=CCC(c2cccn2C(=O)OC(C)(C)C)N(S(=O)(=O)c2ccc(C)cc2)C1 (stereo not drawn) | x | n | x | n | x
Fc1cccc(NCCc2c[nH]c3ccccc23)n1 | n | n | n | n | n
CC(=O)Nc1cc(-c2ccc(C(=O)N3CCOCC3)cc2)cn2c(-c3ccc(S(C)(=O)=O)cc3)cnc12 | x | n | x | n | x
CCOC(=O)C1(C)CCN1C(=O)c1ccc(SC(F)(F)F)cc1 (stereo not drawn) | x | n | x | n | x
CCc1nc2ccc(C(=O)N(C)CCCN(C)C)cn2c1N(C)C(=O)C1CCCCC1 | x | n | x | n | x
Cc1cccc(/C(N)=N/OC(=O)c2ccc(Cl)cc2Cl)c1 | n | n | n | n | n
CC(=O)c1ccc(-n2nncc2-c2ccc([N+](=O)[O-])cc2)cc1 | n | n | n | 58.6 | n
COc1ccc(OC2(C)CCN(Cc3ccc(-c4ccccc4)o3)C2)cc1 (stereo not drawn) | x | n | x | n | x
CC(C)[C@H](CO)Nc1nc(NCc2ccc(S(N)(=O)=O)cc2)c2ncn(C(C)C)c2n1 | n | n | n | n | n
COc1cc(/C=N/N=C(/C(=O)c2ccccc2)c2ccccc2)cc(OC)c1O | n | n | 135 | n | n
CSc1nc2ccccc2c(=O)n1C1CCCCC1 | n | n | n | n | n
CC(O)(c1ccc(Cl)cc1)C(c1ccccc1)c1ccccn1 (stereo not drawn) | x | n | x | n | x
COc1ccc(-c2csc(NC(=O)CCN3C(=O)C4CC=CCC4C3=O)n2)cc1OC (stereo not drawn) | x | n | x | n | x
Cc1ccc(C2(C)NC(=O)N(CC(=O)Nc3c(C)n(C)n(-c4ccccc4)c3=O)C2=O)cc1 (stereo not drawn) | n | n | n | n | n
O=C(/C=C\Nc1ccc(Br)cc1)c1cccnc1 | n | n | n | 86.5 | n
Cc1cc(N2CCCC2)ccc1/C=C1\NC(=S)N(C)C1=O | n | n | n | 43 | n
Cc1ccc(C(=O)COC(=O)CN2C(=O)C3C4CCC(C4)C3C2=O)cc1C (stereo not drawn) | n | 24 | n | n | n
CCOc1cc(/C=N/NC(=O)c2ccc(-c3csc(Nc4ccc(C)cc4)n3)cc2)ccc1OCC(=O)O | n | n | n | n | n
Cc1cccc(Nc2ncnc3c2cnn3C)c1 | n | n | n | n | n
CCOc1ccc(NC(=O)CSc2nnc(COc3c(C)cccc3C)o2)cc1 | n | 24 | n | n | n
Cc1oc(-c2ccc(C(F)(F)F)cc2)nc1CN(Cc1ccccn1)C[C@@H]1CCC(=O)N1 | n | 31 | n | n | n
CCCOC(=O)Nc1cc(OC)c(Cl)cc1OC | x | 17 | x | n | x
CCN1C(=O)N(CC)C(O)(c2ccccc2)C1(O)c1ccccc1 (stereo not drawn) | n | 30 | n | n | n
SMILES | MEKK2mut PB1 HTS | NRP1-CendR mod | MEKK3 PB1 HTS | SKN-1 inh | MEKK2wt PB1 HTS
O=C(CCCOc1ccc(Cl)cc1Cl)N1CCc2ccccc2C1 | n | 29 | n | n | n
COc1ccc2nc(-n3c(O)c(C4=c5ccccc5=NC4=O)[nH]c3=S)sc2c1 | n | n | n | n | n
CCNc1c([N+](=O)[O-])ncn1C | n | 31.5 | n | n | n
Clc1ccc(-c2nnc(-c3ccco3)o2)cc1 | n | n | n | 74 | n
COc1ccc(C(O)(CCN2CCOCC2)c2ccccc2)cc1 (stereo not drawn) | n | n | n | n | n
O=C1CN(S(=O)(=O)c2cccc(C(=O)O)c2)c2ccccc2N1 | n | n | n | n | n
O=[N+]([O-])c1ccc(COc2ccc(CN3CCOCC3)cc2)cc1 | x | n | x | n | x
CC(=O)C(C(c1ccccc1)N1CCCc2ccccc21)N1CCOCC1 (stereo not drawn) | x | 24.3 | x | n | x
Cn1c(=O)c2[nH]c(SCCN3CCCCC3)nc2n(C)c1=S | x | 20 | x | n | x
O=C1CC(NNC(=O)c2ccc(Br)cc2)C(=O)N1 (stereo not drawn) | n | n | n | 42.8 | n
O=S(=O)(Cc1ccc(Cl)cc1)Oc1ccc(Cl)cc1 | x | n | x | 46 | x
C[C@@H]1CN([C@@H](C)CO)C(=O)c2cc(Br)cnc2O[C@H]1CN(C)C(=O)C1CC1 | x | n | x | n | x
COc1cccc(NC(=O)COC(=O)c2ccc3c(c2)OCCO3)c1 | x | n | x | n | x
